# This is a sample that favours compounds with a hit; in the whole collection about 19% have one here.
# HT1080NT lethal: qHTS for induction of synthetic lethality in tumor cells producing 2HG: qHTS for the HT-1080-NT fibrosarcoma cell line; HT-1080-NT fibrosarcoma viability, CellTiter-Glo ATP luminescence, 48 h; Potency, µM (doses to about 46.1 µM), for the others: at the top dose activity, negative = less viability, actives largely listed as cytotoxic; 1.6% of 360,000 active;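 note: NT is the 2HG producing partner of a matched IDH1 knockdown line; 0% = DMSO-treated cells and -100% = media-only wells without cells; nearly all actives have a fitted effect of over 55% in size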
#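 Luminescent CellTiter-Glo readout after 48 hours of compound exposure at 37 degrees C defined viability of HT-1080-NT cells. Activity was normalized to DMSO wells and cell-free media wells; concentration-response curves were fitted and assigned curve classes.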
# HT1080 IDH1KD tx: qHTS for induction of synthetic lethality in tumor cells producing 2HG: qHTS for the HT-1080-IDH1KD cell line; HT-1080 IDH1 knockdown viability, ATP luminescence, 48 h; Potency, µM (highest dose often 46.1 µM), for the others: at the top dose activity, negative = toxicity, usual class: cytotoxic; 2% of 360,000 active; AID 686971, 2013;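 note: 0% = DMSO wells and -100% = cell-free medium wells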
#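 Luminescent ATP read-out (CellTiter-Glo, 10 min at room temperature) after 48 h compound exposure at 37 °C gave viability of IDH1-knockdown HT-1080 cells. Activity was normalised to DMSO and cell-free wells, then fitted as concentration-response curves.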
# TDP1 cell noCPT: qHTS for Inhibitors of human tyrosyl-DNA phosphodiesterase 1 (TDP1): qHTS in cells in absence of CPT; DT40 Tdp1-/- hTDP1 cells, no CPT, ATP luminescence, 48 h; Potency, µM (highest dose often 46.2 µM), for inactives: top-dose activity change, negative = growth inhibition, actives largely listed as inhibitors; 15% of 420,000 active; AID 686978, 2013; note: nearly all actives have a fitted effect of over 55% in size
#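 Camptothecin absent (DMSO only). Human TDP1-complemented DT40 knockout cells, 400 cells/well, 37 °C for minimum 48 hr; ATP measured via CellTiter-Glo, 30 min dark incubation, luminescence.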
# KB-V1 cytotox: qHTS assay for MDR1-selective chemotherapeutics: Primary screen using the drug-selected MDR subline cells KB-V1. KB-V1 MDR cells viability, CellTiter-Glo, 72 h. Potency, µM (doses to about 46.1 µM), hits mostly cytotoxic. 3.4% of 400,000 active; note: nearly all actives have a fitted effect of over 60% in size
#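 Cytotoxicity toward P-gp-expressing KB-V1 cells was determined as loss of CellTiter-Glo luminescence after 72 h at 37 degrees C. Compounds were tested in quantitative HTS format across a concentration range, with curves fitted to normalized data.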
# KB-3-1 cytotox: qHTS assay for MDR1-selective chemotherapeutics: Primary screen using the parental adenocarcinoma cell KB-3-1. Potency, µM (titrated, usually from 46.1 µM), most hits filed as cytotoxic. AID 1347075, 2019. KB-3-1 viability, CellTiter-Glo ATP luminescence, 72 h. 1.4% of 400,000 active; note: nearly all actives have a fitted effect of over 60% in size
#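 Luminescent ATP read-out (CellTiter-Glo) measures survival of drug-naive KB-3-1 cells after 72 h compound exposure at 37 °C. Titration series was screened from lowest to highest concentration, with DMSO vehicle plates as background controls.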
# TDP1 cell CPT: qHTS for Inhibitors of human tyrosyl-DNA phosphodiesterase 1 (TDP1): qHTS in cells in presence of CPT. Potency, µM (series often up to 46.2 µM), for the others: at the highest dose activity change, negative = growth inhibition, usual class: inhibitors. 12% of 420,000 active. chicken DT40 Tdp1-/-;hTDP1 cells + 20 nM CPT, ATP luminescence, 48 h; note: nearly all actives have a fitted effect of over 55% in size
#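 Cell growth measured by CellTiter-Glo luminescence after a minimum 48 h, 37 C compound exposure with 20 nM CPT in Tdp1-knockout DT40 cells stably expressing hTDP1, seeded 400/well; qHTS titration format.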
# * = called active by the depositor; i = inactive; ? = inconclusive; · = not tested or not shown; ! = a repeat was not active. Calls come from the whole dose curve; as a rule, active = well fitted curve in the direction sought with a large enough effect; inconclusive = small, poorly fitted or top-dose-only effect, or another doubt; inactive = no such curve, though single readings can be large; an effect the other way counts as inactive or inconclusive. Unless noted, % is set by controls: 0 for no effect and ±100 for the full control effect; potency is the fitted concentration of half-maximal effect.
SMILES,HT1080NT lethal,HT1080 IDH1KD tx,TDP1 cell noCPT,KB-V1 cytotox,KB-3-1 cytotox,TDP1 cell CPT
Cc1nn(C(C)C(=O)N/N=C/c2ccc(N(C)C)cc2)c(C)c1[N+](=O)[O-] (configuration not stated),-9%,-7%,-18%,i,i,-21%
O=S(=O)(N/N=C/c1ccc(OC2CSC2)cc1)c1ccccc1,-3%,3%,2%,i,i,0%
O=C(CCCOc1ccccc1)NN1C(=O)NC2(CCCCC2)C1=O,2%,8%,-5%,i,i,-13%
c1ccc(OCCNc2ccn3nc(-c4cccs4)cc3n2)cc1,?,-4%,?,i,i,?
O=C1c2oc3ccccc3c(=O)c2C(c2cccc(O)c2)N1Cc1ccc(F)cc1 (configuration not stated),·,·,21µM*,i,i,?
CCN(Cc1ccccc1)S(=O)(=O)c1cn(C)cn1,10%,6%,23%,?,i,-8%
ON=C1c2ccccc2-c2cc(Br)ccc21,2%,1%,?,?,i,7.3µM*
COc1ccc(CCNC(=O)CSCC(=O)Nc2cc(S(C)(=O)=O)ccc2Cl)cc1,3%,3%,9.2µM*,i,?,-4%
COc1ccc(C(=O)N[C@H](C(=O)NCCCSc2ccccc2)C(C)C)cc1,3%,10%,?,i,i,-30%
OCCC1CN(Cc2nc(-c3ccc(F)cc3)cs2)CCN1CCc1ccccc1 (configuration not stated),-8%,-16%,?,i,i,?
COc1cccc(C(C(=O)NCc2ccccc2)N2CCN(c3ccccc3F)CC2)c1OC (configuration not stated),-16%,-10%,16µM*,?,i,21µM*
COC(=O)[C@@H]1C2CC3c4[nH]c5cc(OC)ccc5c4CCN3CC2C[C@H](OC(=O)c2cc(OC)c(OC)c(OC)c2)C1OC (some centres not stated),·,·,?,·,·,23µM*
CC(CNC(=O)CC[C@H]1O[C@@H](n2cnc3c(NC(=O)c4ccccc4)ncnc32)[C@H](O)[C@@H]1O)c1ccccc1 (some centres not stated),8%,12%,-7%,i,i,-12%
c1ccc(COc2cccc(-c3cc4nc(NCc5cccs5)ccn4n3)c2)cc1,?,7.3µM*,?,?,?,?
CCCOc1ccc(Cn2c(=O)oc3ccc(C)cc32)cc1,8%,3%,-23%,i,i,-2%
Cc1ccc2c(c1)/C(=C/c1ccccc1C)C(=O)N2,?,?,?,?,i,-30%
CCCNC(=O)C1CCN(S(=O)(=O)c2ccc(Br)cc2)CC1,-9%,-28%,-26%,16µM*,i,-22%
CCOc1ccccc1NC(=O)C(=O)c1cc(C)n(-c2ccc(F)cc2)c1C,·,·,-26%,i,i,?
C=CCn1c2ccccc2c2nnc(SCC(=O)NC(C(=O)OC)C(C)C)nc21 (configuration not stated),-10%,-7%,-18%,8.2µM*,i,?
CCOC(=O)C1CCCN(CCCc2ccccc2)C1 (configuration not stated),19%,5%,-21%,i,i,1%
COc1ccccc1CNC(=O)c1cnc2c(-c3ccccc3)c(C)nn2c1C,·,·,?,i,i,?
Cc1cc(NC(=O)c2cccnc2)cc(-c2nc3cc(Cl)ccc3o2)c1O,·,·,·,i,i,·
O=C(CSc1ccc(-c2ccco2)nn1)Nc1ccccc1F,1%,18%,-8%,i,i,?
O=C(Nc1ccc(Cl)cc1)c1csc([C@@H]2C[C@H](O)[C@@H](CO)O2)n1,24%,21%,-23%,i,i,?
CC(=O)c1c(N)[nH]c(-c2ccccc2)nc1=S,-3%,-16%,6.5µM*,i,i,6.5µM*
SMILES,HT1080NT lethal,HT1080 IDH1KD tx,TDP1 cell noCPT,KB-V1 cytotox,KB-3-1 cytotox,TDP1 cell CPT
CCOc1cccc(CC(=O)Nc2ccc3nc(N4CCCCC4)cc(C)c3c2)c1OCC,·,·,?,i,i,21µM*
COc1ccc(CNC(=O)CN(C)S(=O)(=O)c2ccc3c(c2)c(=O)n(C)c(=O)n3C)cc1,0%,1%,16µM*!,i,i,?
COc1ccc2nc(N/C(N)=N/C(=S)Nc3ccccc3)nc(C)c2c1,-7%,0%,8.2µM*,9.2µM*,?,26µM*
OC[C@H]1O[C@@H](c2nc(-c3ccc4[nH]ccc4c3)no2)[C@H](O)[C@@H](O)[C@H]1O,26%,8%,3%,i,i,1%
COc1ccc(N(Cc2cc3ccccc3[nH]c2=O)S(=O)(=O)c2ccccc2)cc1,?,?,18µM*,?,?,?
Cc1cc2nc(-c3ccc(SCC(=O)Nc4ccc(S(=O)(=O)N5CCCC5)cc4)nc3)[nH]c2cc1C,?,?,13µM*,i,i,-5%
Cn1nc(C(F)(F)F)c(C#N)c1N1CCN(c2ccccc2)CC1,-18%,-1%,15µM*,i,i,?
O=C(N/N=C/c1cccc([N+](=O)[O-])c1)c1ccccc1-n1cccc1,-2%,26%,?,?,i,-4%
Cc1ccc(C)c(N2CCN(C(=O)CCCn3ncn4c(cc5occc54)c3=O)CC2)c1,-1%,-11%,?,?,i,?
Cc1ccc2nc(-c3ccc(NC(=O)CSc4nc(N)cc(=O)[nH]4)cc3)sc2c1,9.2µM*,12µM*,5%,i,?,-4%
Cc1cc(C)cc(C(=O)NC(=S)Nc2ccc(Cc3ccncc3)cc2)c1,?,?,29µM*,?,?,?
COc1cccc(S(=O)(=O)Nc2ccc3c(c2)[C@@H]2C[C@H](CC(=O)NCCc4ccccc4)O[C@H](CO)[C@@H]2O3)c1,-6%,-4%,16µM*,i,?,23µM*
Cc1cccc(N2CC(C(=O)Nc3nnc(SCC(=O)N4CCOCC4)s3)CC2=O)c1 (configuration not stated),1%,5%,18%,i,i,1%
Cc1cc(NC(=O)NC(=O)c2ccccc2NC(=O)C(C)N)ccc1Oc1ncc(Br)cn1 (configuration not stated),?,0.092µM*,0.58µM*,0.73µM*,0.23µM*,0.65µM*

# Screens deposited in PubChem by National Center for Advancing Translational Sciences (NCATS).
